# ± gives the standard deviation of the averaged measurements. About 5,400 targets were measured; listed, in parts, are those with the largest changes and a random draw of the rest.
# Tests used:
# Assay in all cases: NP40-soluble protein abundance relative to vehicle (solubility fold change) (ratio); higher = more soluble protein in presence of GTP
# ARHGAP1 = molecular target: T1, ARHGAP1 (UniProt Q07960)
# T1 sequence (whole entry): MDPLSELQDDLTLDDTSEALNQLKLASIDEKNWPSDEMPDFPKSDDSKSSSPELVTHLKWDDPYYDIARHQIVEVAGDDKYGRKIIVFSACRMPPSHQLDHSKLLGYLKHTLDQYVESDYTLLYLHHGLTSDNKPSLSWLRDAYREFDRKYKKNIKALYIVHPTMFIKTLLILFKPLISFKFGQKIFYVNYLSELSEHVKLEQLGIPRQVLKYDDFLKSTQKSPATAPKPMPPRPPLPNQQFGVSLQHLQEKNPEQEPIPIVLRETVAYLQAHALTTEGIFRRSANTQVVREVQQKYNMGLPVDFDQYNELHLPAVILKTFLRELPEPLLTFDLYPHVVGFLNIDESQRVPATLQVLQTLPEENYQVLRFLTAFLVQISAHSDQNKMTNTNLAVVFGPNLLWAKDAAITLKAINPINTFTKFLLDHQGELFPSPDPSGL
# Method in brief: (§1)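 Jurkat crude lysate prepared with a Dounce homogeniser was treated at eight concentrations spanning 0.1 to 10 mM, 10 min at room temperature then 3 min at 37 °C. Solubilisation with 0.8% NP40 and benzonase and ultracentrifugation preceded TMT labelling of the supernatant for LC-MS/MS. Fold change against the detergent-processed vehicle was determined per replicate from vsn-normalised intensities, across three independent experiments.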
# [1] = molecular target: T2, UniProt Q08170|A0A0D9SEM4
# T2 sequence (whole entry): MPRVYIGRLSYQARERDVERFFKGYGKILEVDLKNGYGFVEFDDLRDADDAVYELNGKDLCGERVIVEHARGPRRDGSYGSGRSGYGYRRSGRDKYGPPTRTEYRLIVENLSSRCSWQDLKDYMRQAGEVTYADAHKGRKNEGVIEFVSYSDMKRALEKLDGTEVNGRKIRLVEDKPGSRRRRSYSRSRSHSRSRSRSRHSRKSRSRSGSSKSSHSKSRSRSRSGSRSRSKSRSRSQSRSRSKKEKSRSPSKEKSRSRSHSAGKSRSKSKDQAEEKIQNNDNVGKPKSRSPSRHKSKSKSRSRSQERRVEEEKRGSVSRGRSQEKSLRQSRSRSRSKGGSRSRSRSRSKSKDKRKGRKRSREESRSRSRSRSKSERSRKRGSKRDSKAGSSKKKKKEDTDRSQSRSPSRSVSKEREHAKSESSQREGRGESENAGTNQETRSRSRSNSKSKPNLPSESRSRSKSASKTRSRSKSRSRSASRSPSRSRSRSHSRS
# Method in brief: as §1
# [2] = molecular target: T3, UniProt Q4ADV7|Q4ADV7-3|Q4ADV7-2
# T3 sequence (whole entry): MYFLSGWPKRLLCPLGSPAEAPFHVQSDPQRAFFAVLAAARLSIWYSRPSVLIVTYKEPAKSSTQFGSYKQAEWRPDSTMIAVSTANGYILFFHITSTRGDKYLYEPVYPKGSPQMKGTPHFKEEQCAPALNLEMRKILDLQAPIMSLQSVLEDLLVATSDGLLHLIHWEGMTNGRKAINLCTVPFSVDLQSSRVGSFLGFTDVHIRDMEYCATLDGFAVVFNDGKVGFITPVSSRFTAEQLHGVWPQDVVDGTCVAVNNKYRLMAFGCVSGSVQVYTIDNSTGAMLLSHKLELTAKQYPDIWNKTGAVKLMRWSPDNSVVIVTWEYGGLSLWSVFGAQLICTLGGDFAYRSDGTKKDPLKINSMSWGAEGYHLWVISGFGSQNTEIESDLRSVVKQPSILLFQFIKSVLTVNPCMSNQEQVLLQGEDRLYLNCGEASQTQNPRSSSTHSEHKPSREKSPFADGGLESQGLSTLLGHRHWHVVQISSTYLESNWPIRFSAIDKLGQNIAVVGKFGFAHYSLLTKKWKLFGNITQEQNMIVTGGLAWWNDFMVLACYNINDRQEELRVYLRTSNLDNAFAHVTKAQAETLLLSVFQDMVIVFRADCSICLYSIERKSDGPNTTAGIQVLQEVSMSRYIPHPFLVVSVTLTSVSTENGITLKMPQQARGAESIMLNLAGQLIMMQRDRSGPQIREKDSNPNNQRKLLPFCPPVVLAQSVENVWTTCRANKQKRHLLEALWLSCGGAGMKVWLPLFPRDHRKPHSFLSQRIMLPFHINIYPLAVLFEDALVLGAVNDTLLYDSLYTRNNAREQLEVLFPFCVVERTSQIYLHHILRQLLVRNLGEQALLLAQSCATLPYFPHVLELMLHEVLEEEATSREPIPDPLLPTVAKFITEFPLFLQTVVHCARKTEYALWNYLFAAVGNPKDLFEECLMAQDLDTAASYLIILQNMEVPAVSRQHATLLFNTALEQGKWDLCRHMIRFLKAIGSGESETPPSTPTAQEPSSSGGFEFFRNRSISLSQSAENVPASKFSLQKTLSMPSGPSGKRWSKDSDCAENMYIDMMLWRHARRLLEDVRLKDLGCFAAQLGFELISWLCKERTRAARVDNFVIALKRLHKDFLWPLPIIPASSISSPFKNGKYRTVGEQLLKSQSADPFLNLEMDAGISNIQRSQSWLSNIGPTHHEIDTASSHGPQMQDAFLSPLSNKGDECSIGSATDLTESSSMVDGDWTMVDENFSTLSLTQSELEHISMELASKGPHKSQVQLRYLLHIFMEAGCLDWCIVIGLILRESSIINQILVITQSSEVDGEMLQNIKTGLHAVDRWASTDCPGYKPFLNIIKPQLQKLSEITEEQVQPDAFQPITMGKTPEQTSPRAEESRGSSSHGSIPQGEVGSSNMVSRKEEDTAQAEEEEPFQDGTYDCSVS
# Method in brief: as §1
# UniProt Q68CQ4 = molecular target: T4, UniProt Q68CQ4
# T4 sequence (whole entry): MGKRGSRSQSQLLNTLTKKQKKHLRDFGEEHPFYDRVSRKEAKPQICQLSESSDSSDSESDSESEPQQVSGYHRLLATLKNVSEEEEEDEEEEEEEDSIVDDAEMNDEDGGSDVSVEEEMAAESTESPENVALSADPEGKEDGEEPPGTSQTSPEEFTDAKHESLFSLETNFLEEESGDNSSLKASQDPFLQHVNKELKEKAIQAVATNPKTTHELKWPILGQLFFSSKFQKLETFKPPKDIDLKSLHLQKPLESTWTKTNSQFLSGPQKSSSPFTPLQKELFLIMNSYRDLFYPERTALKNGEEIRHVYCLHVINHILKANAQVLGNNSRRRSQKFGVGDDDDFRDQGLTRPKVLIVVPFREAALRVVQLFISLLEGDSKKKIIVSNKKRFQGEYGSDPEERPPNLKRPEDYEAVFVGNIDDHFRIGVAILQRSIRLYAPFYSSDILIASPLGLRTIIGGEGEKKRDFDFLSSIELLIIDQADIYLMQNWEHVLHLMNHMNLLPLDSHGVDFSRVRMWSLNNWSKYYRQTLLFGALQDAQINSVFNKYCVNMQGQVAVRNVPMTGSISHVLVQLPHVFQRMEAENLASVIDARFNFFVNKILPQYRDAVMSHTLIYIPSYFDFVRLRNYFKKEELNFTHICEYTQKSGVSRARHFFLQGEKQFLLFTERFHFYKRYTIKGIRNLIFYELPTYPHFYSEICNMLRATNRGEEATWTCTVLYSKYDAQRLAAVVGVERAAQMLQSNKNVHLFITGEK
# Method in brief: as §1
# [3] = molecular target: T5, UniProt Q6ULP2|Q6ULP2-2|Q6ULP2-4|Q6ULP2-5|Q6ULP2-3
# T5 sequence (whole entry): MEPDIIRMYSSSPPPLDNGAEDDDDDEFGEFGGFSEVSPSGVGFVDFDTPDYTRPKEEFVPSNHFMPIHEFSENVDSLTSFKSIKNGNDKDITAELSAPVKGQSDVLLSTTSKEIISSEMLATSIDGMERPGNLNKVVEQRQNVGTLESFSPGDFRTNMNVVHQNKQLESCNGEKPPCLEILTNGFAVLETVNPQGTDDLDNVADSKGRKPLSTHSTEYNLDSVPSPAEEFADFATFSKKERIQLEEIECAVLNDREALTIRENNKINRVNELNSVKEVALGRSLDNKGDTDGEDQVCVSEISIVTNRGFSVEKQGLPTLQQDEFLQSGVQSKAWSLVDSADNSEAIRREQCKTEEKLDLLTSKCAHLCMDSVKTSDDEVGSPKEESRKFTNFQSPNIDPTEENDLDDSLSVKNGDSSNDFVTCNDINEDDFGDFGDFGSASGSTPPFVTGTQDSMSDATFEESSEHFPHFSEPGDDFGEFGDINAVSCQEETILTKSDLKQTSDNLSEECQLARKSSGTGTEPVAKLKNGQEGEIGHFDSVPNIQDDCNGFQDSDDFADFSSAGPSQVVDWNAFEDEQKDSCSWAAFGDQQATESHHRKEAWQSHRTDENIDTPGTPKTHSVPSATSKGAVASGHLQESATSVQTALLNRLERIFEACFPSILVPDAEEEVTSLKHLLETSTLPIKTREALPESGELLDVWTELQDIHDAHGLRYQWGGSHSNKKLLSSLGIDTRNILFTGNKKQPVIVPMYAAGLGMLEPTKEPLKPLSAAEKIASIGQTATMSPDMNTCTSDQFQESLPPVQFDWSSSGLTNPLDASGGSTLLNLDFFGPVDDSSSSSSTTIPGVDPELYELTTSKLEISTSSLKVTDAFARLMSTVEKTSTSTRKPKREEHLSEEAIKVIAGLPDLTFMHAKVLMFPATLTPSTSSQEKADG
# Method in brief: as §1
compound,measurement,setting,value
Nc1nc2c(ncn2[C@@H]2O[C@H](COP(=O)(O)OP(=O)(O)OP(=O)(O)O)[C@@H](O)[C@H]2O)c(=O)[nH]1 [guanosine triphosphate],NP40-soluble protein abundance,ARHGAP1; concentration: 0.1mM,0.963 ± 0.015
same,NP40-soluble protein abundance,ARHGAP1; concentration: 0.5mM,0.961 ± 0.012
same,NP40-soluble protein abundance,ARHGAP1; concentration: 1mM,0.952 ± 0.011
same,NP40-soluble protein abundance,ARHGAP1; concentration: 2mM,0.93 ± 0.045
same,NP40-soluble protein abundance,ARHGAP1; concentration: 4mM,0.942 ± 0.042
same,NP40-soluble protein abundance,ARHGAP1; concentration: 6mM,0.911 ± 0.037
same,NP40-soluble protein abundance,ARHGAP1; concentration: 8mM,0.867 ± 0.06
same,NP40-soluble protein abundance,ARHGAP1; concentration: 10mM,0.908 ± 0.064
same,NP40-soluble protein abundance,[1]; concentration: 0.1mM,0.928 ± 0.042
same,NP40-soluble protein abundance,[1]; concentration: 0.5mM,1.23 ± 0.055
same,NP40-soluble protein abundance,[1]; concentration: 1mM,1.27 ± 0.028
same,NP40-soluble protein abundance,[1]; concentration: 2mM,1.15 ± 0.052
same,NP40-soluble protein abundance,[1]; concentration: 4mM,0.94 ± 0.034
same,NP40-soluble protein abundance,[1]; concentration: 6mM,1.09 ± 0.042
same,NP40-soluble protein abundance,[1]; concentration: 8mM,1.2 ± 0.053
same,NP40-soluble protein abundance,[1]; concentration: 10mM,1.08 ± 0.035
same,NP40-soluble protein abundance,[2]; concentration: 0.1mM,1.09 ± 0.11
same,NP40-soluble protein abundance,[2]; concentration: 0.5mM,1.13 ± 0.091
same,NP40-soluble protein abundance,[2]; concentration: 1mM,1.02 ± 0.04
same,NP40-soluble protein abundance,[2]; concentration: 2mM,1.07 ± 0.077
same,NP40-soluble protein abundance,[2]; concentration: 4mM,1.12 ± 0.18
same,NP40-soluble protein abundance,[2]; concentration: 6mM,0.946 ± 0.025
same,NP40-soluble protein abundance,[2]; concentration: 8mM,0.92397 ± 0.00016
same,NP40-soluble protein abundance,[2]; concentration: 10mM,0.963 ± 0.19
same,NP40-soluble protein abundance,UniProt Q68CQ4; concentration: 0.1mM,1.02 ± 0.068
same,NP40-soluble protein abundance,UniProt Q68CQ4; concentration: 0.5mM,1.02 ± 0.051
same,NP40-soluble protein abundance,UniProt Q68CQ4; concentration: 1mM,1.01 ± 0.048
same,NP40-soluble protein abundance,UniProt Q68CQ4; concentration: 2mM,0.992 ± 0.04
same,NP40-soluble protein abundance,UniProt Q68CQ4; concentration: 4mM,0.999 ± 0.026
same,NP40-soluble protein abundance,UniProt Q68CQ4; concentration: 6mM,0.994 ± 0.042
same,NP40-soluble protein abundance,UniProt Q68CQ4; concentration: 8mM,1.02 ± 0.046
same,NP40-soluble protein abundance,UniProt Q68CQ4; concentration: 10mM,1.03 ± 0.048
same,NP40-soluble protein abundance,[3]; concentration: 0.1mM,1.01 ± 0.098
same,NP40-soluble protein abundance,[3]; concentration: 0.5mM,1.02 ± 0.066
same,NP40-soluble protein abundance,[3]; concentration: 1mM,0.979 ± 0.064
same,NP40-soluble protein abundance,[3]; concentration: 2mM,1 ± 0.044
same,NP40-soluble protein abundance,[3]; concentration: 4mM,1.06 ± 0.041
same,NP40-soluble protein abundance,[3]; concentration: 6mM,1 ± 0.023
same,NP40-soluble protein abundance,[3]; concentration: 8mM,1.03 ± 0.033
same,NP40-soluble protein abundance,[3]; concentration: 10mM,1.02 ± 0.042

# From the supplement of paper PMC6411743
